We go through five molecules from PubChem BioAssay.

Assay [1] is described as follows: reducers of endogenous Her2 protein level, primary screen, SKBR3 breast tumor cells, AlphaScreen, ATP viability (AID 461;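 active = Her2 level under about 52% in both replicate screens, with viability over 70% of control, limit read from the data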;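 as to Her2 level: lower value means less Her2 protein in the cells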;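 as to viability: percent of carrier control wells set as 100% viability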). The note with it: 18-24 h, measured here: SKBR3 viability, ATP luminescence, at 10 µM. For orientation: In Alpha technology, singlet oxygen from a donor bead excites a nearby acceptor bead.
Assay [2] concerns the target Receptor tyrosine-protein kinase erbB-2 (Homo sapiens) (UniProt P04626). The description is as above. The following applies: 18-24 h, at 10 µM, stronger effect = lower value.
Assay [3] is described as follows: SK-BR-3 cell growth inhibitors, pilot screen, 24 h, human (AID 572;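 active = viability at or below 10% of carrier control in both of two separate runs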;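 also: compound exposure lasted between 18 and 24 h rather than exactly 24 h; 100% = carrier-treated control wells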). The following applies: SK-BR-3 viability, CellTiter-Glo luminescence, at 10 µM, stronger effect = lower value. A general note: In ATP-based viability assays light output follows the ATP content of the culture.
Assay [4] can be described thus: HUVEC growth inhibition – cell-based, human, primary screen (AID 575).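 Also: 100% = median of untreated cell wells with 0.1% DMSO on each plate.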 The following applies: HUVEC proliferation, CellTiter-Glo luminescence, 72 h; at 10 µM; stronger effect = lower value.
A short description of assay [5]: growth inhibitors of H69AR lung tumor, primary screen, human, duplicate replicates (AID 580;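 active = viability at or under a set limit in both replicates, limit being median viability minus 3 SD, cut at about 48% in these data, passing the limit was not always enough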;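 also: 100% = mean luminescence of untreated wells and 0% = no signal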). The note with it: H69AR lung tumor cells viability, ATP luminescence, 72 h; at 10 µM; stronger effect = lower value.
Assay [6] can be described thus: reversal of MRP1-mediated doxorubicin resistance, pilot screen, H69AR cells, doxorubicin co-treatment (AID 601;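 active = viability loss from added drug above about 55%, and viability with drug at most 40%, in both replicates, limit read from the data, passing the limit was not always enough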). The following applies: CellTiter-Glo, 72 h, at 10 µM; for differential viability (reversal): stronger effect = higher value.
A short description of assay [7]: 384-well plate pilot, post-Golgi transport modulator project, inhibition of yeast transport mutant growth (AID 636; in the data active = inhibition above about 31%). The note with it: absorbance 615 nm, about 18 h, stronger effect = higher value.
Assay [8] is described as follows: growth suppression of yeast trafficking mutant, preliminary HTS, modulators of trafficking downstream of Golgi apparatus project, 1536-format plate, OD 615 nm (AID 637; in the data active = inhibition above about 30%). The following applies: yeast transport mutant growth, absorbance 615 nm, 18 h; stronger effect = higher value.
A short description of assay [9]: OD615 S. cerevisiae growth inhibition, permissive medium, pilot counter-assay, permissive growth control for S. cerevisiae lifespan shortening project (AID 705;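 active = growth inhibition above 25% in both replicates, a cutoff set 3 SD above the mean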). The following applies: OD615, 24 h, at 10 µM, stronger effect = higher value.
The nature of assay [10]: Restrictive medium S. cerevisiae growth inhibition, OD615, pilot screen of yeast lifespan reduction project, restrictive growth control (AID 706;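 active = growth inhibition above a set limit, 3 SD over mean compound inhibition, in both replicates, cut at about 43% in these data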;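 also: modified DeaD lifespan yeast strain shifted to restrictive glucose medium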). The following applies: OD615, 48 h, at 10 µM, stronger effect = higher value.
A short description of assay [11]: viability gain of MRP-1-high H69AR cells under doxorubicin, pilot screen, MRP-1 activator project, CellTiter-Glo, duplicate (AID 807;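 active = viability increase at or above a cutoff of the median across tested compounds plus 3 SD, cut at about 8.5% in these data, passing the limit was not always enough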;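 also: compound pretreatment 18-22 h then 72 h combined with doxorubicin; 0% = doxorubicin alone and 100% = vehicle without doxorubicin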). The following applies: H69AR viability with doxorubicin, CellTiter-Glo luminescence; at 10 µM; stronger effect = higher value.
Assay [12] in a line: growth suppression of beta-catenin knockout HCT116, pilot screen, human colon tumor cells (AID 823;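 active = cell viability at or below a set limit in both duplicate runs, the limit being the all-compound median minus 4 SD, cut at about 23% in these data, passing the limit was not always enough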;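 also: 0% = wells killed by 20 µM Hyamine and 100% = untreated DMSO cell wells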). The following applies: CellTiter-Glo, 60 h, at 10 µM, stronger effect = lower value.
The nature of assay [13]: growth suppression of PTEN-deleted HCT116, pilot screen, cell-based, HCT116 clonal line, CellTiter-Glo (AID 824;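 active = viability at or below 27.92% in each of two runs, the all-compound median minus 4 SD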;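 also: 0% = 20 µM Hyamine control and 100% = vehicle cell control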). The note with it: 60 h, at 10 µM, stronger effect = lower value.
Assay [14] is described as follows: inhibitors of the yeast RAM network, pilot screen, dse1pr::URA3 reporter, 5-FOA selection (AID 869;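 active = inhibition over a set limit, the all-compound mean plus 3 SD, in both replicate runs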;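 also: 0% = DMSO wells with no growth and 100% = 10 µM 1-NA-PP1 with full growth; RAM network block rescues cells from 5-FOA so hits raise OD615 growth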). The note with it: S. cerevisiae dse1pr::URA3 5-FOA growth, OD615, 2 d; at 10 µM; stronger effect = higher value; strain carries analog-sensitive mutant Cbk1 kinase.
Assay [15] is described as follows: RAM signaling pathway blockade in yeast – S. cerevisiae, Pdr1DBD-CYC8 efflux-inhibited sensitized strain, primary screen (AID 1298;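 active = RAM network inhibition above 8.4% in each of two replicates, 3 SD over the compound average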;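 also: 0% = DMSO untreated cells without growth and 100% = 10 µM 1-NA-PP1 full growth; higher means more yeast growth rescued from 5-FOA killing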). The note with it: S. cerevisiae cbk1-as DSE1-URA3 strain, 5-FOA growth OD615, 2 d; at 50 µM; stronger effect = higher value.
[16] abbreviates: H69AR cells + 2 uM doxorubicin, measured here: viability with 2 uM doxorubicin, stronger effect = lower value.
[17] abbreviates: H69AR cells, compound alone cytotoxicity.

Inconclusive results are not listed. The source made the active and inactive calls.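 The calls were made as follows, unless noted: active = viability at or below 30% in both replicate assays; inconclusive = viability at or below 30% in just one of the two assays; inactive = the rest.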

Sequence of Receptor tyrosine-protein kinase erbB-2 (Homo sapiens) (P04626 whole entry, looked up): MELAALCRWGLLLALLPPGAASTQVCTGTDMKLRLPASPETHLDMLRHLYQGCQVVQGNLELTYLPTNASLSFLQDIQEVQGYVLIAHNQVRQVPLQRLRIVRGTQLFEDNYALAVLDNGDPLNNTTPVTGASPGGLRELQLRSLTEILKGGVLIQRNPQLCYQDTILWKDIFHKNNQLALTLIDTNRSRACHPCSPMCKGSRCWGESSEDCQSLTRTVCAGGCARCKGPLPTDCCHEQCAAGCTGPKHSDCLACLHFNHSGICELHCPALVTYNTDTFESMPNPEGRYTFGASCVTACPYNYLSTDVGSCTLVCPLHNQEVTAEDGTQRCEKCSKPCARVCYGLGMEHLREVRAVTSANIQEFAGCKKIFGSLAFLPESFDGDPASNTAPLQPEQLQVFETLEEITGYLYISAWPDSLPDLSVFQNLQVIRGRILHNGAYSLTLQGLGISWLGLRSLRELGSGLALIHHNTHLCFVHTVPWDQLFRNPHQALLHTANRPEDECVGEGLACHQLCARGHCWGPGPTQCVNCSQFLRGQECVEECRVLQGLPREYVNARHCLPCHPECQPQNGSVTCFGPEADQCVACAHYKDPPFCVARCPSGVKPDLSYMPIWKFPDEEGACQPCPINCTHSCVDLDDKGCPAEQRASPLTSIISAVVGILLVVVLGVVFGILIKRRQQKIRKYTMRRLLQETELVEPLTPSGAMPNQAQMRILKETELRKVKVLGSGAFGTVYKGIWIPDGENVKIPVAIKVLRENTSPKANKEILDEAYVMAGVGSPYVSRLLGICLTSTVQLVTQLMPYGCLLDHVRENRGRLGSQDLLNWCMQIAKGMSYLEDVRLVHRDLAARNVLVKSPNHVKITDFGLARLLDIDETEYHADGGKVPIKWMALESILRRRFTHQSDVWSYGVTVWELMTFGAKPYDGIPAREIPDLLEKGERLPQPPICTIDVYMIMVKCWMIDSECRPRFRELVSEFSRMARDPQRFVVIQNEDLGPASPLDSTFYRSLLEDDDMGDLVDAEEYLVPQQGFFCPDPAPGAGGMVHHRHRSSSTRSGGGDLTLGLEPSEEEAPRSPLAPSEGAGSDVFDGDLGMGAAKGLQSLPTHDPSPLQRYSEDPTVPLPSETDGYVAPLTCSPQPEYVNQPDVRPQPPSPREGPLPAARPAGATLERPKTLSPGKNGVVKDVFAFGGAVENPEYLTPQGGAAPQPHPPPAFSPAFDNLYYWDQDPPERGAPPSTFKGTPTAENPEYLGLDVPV

The viability is a read-out of living cells in per cent, often relative to untreated cells. What is called inhibition is the relative decrease from the control value, in per cent. As for `CC(=O)N1c2c(cc(Br)cc2S(=O)(=O)NCC2COc3ccccc3O2)CC1C` (stereo not given), the viability in [1] is 97.5%; in [3], 97.5% (inactive); in assay [4], 88.9% (inactive); in assay [5], 81.7% (inactive); in assay [6] (setting [16]) it was 84.3%; in [6] (setting [17]), 81.7%. Also, the figures for the viability in [12] and in assay [13] were 83.2% (inactive) and 81% (inactive), respectively. The Her2 level in assay [2] was 85% (inactive). For the same molecule, in assay [6] (H69AR cells + 2 uM doxorubicin), the differential viability (reversal) is -2.64% (inactive). The inhibition in assay [7] was -5.34% (inactive); in [8] it was -2.06% (inactive); in assay [14], 0.495% (inactive). Also, the growth inhibition in [9] is -0.935% (inactive); in assay [10], 8.23% (inactive). Further, the viability increase in [11] was 0.21% (inactive). For the same molecule, the RAM network inhibition in assay [15] was 0.61% (inactive).
As for `O=C(NCC1CCCO1)C1CCN(S(=O)(=O)c2cccc3cccnc23)CC1` (stereo not given), the viability is 102% in [1]; 102% (inactive) in assay [3]; 112% (inactive) in assay [4]; 101% (inactive) in [5]; 94% in [6] (setting [16]); 101% in [6] (setting [17]). Moreover, the figures for the viability in assay [12] and in assay [13] were 94.2% (inactive) and 93.7% (inactive), respectively. In addition, the Her2 level in assay [2] is 93.5% (inactive). Moreover, in assay [6] (H69AR cells + 2 uM doxorubicin), the differential viability (reversal) was 7.45% (inactive). Moreover, the values for the inhibition in assay [7], in assay [8] and in [14] were -2.53% (inactive), -2.13% (inactive) and 1.76% (inactive), respectively. In addition, the growth inhibition in assay [9] was -2.44% (inactive); in assay [10], 12% (inactive). Also, the viability increase in [11] was -1.56% (inactive). Moreover, the RAM network inhibition in [15] was 2.72% (inactive).
Regarding `COc1ccc2c(c1OC)C(=O)OC2CC(=O)c1ccc(O)cc1` (stereo not given), the viability is 100% in assay [1]; 100% (inactive) in [3]; 106% (inactive) in assay [4]; 87.3% (inactive) in [5]; 90.4% in assay [6] (setting [16]); 87.3% in [6] (setting [17]). The viability in assay [12] is 102% (inactive); in [13] it was 107% (inactive). The Her2 level in assay [2] was 111% (inactive). The differential viability (reversal) in assay [6] (H69AR cells + 2 uM doxorubicin) is -3.06% (inactive). For the same molecule, the inhibition in assay [7] was 1.3% (inactive); in assay [8], -4.17% (inactive); in assay [14], 0.365% (inactive). Also, the growth inhibition was -11.6% (inactive) in assay [9] and -10.6% (inactive) in [10]. In [11], the viability increase was -0.29% (inactive). Also, the RAM network inhibition in [15] was 4.28% (inactive).
For `CCOC(=O)CN(C(=O)c1ccccc1)c1ccccc1C`, the viability in assay [1] was 93%; in assay [3], 93% (inactive); in assay [4], 104% (inactive); in assay [5], 109% (inactive); in [6] (setting [16]), 94%; in [6] (setting [17]), 109%. Also, the viability in assay [12] is 91.8% (inactive); in assay [13], 94.2% (inactive). In addition, the Her2 level in assay [2] is 108% (inactive). Further, in assay [6] (H69AR cells + 2 uM doxorubicin), the differential viability (reversal) is 15.2% (inactive). The inhibition in assay [7] is 0.78% (inactive); in [8], -11% (inactive); in [14], 0.91% (inactive). The growth inhibition was -12.9% (inactive) in assay [9] and 6.67% (inactive) in assay [10]. The viability increase in assay [11] is -0.66% (inactive). The RAM network inhibition in [15] is 1.96% (inactive).
With `CC(=O)OC1c2ccccc2C(=O)N1Cc1ccccc1Cl` (stereo not given), the viability in assay [1] is 93.5%; in [3], 93.5% (inactive); in [4], 91.3% (inactive); in [5], 88.5% (inactive); in assay [6] (setting [16]) it was 90.8%; in assay [6] (setting [17]) it was 88.5%. Moreover, the viability was 74.6% (inactive) in [12] and 91.5% (inactive) in [13]. Also, the Her2 level in [2] was 92.5% (inactive). Further, the differential viability (reversal) in [6] (H69AR cells + 2 uM doxorubicin) is -2.26% (inactive). The inhibition was -5.87% (inactive) in assay [7], -4.83% (inactive) in assay [8] and 0.06% (inactive) in assay [14]. Also, the growth inhibition in assay [9] was -1.57% (inactive); in assay [10], 5.51% (inactive). In addition, in [11], the viability increase is -3.19% (inactive). The RAM network inhibition in assay [15] is 5.73% (inactive).
